Measurements from PubChem BioAssay (NCI).
Where “and” joins values, the source holds several entries; their conditions need not be identical. Identical values can stand only once. Compounds without any hit were thinned out: in the full panel of roughly 83,000, 20% have a hit.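 Plates (96-well) were seeded with cells, treated with compound at one concentration, and incubated for 48 hours before percent growth was determined.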 Calls of active or inactive are those of the source.

What follows are compounds tested on MCF7 breast (assay: NCI-60 one-dose screen, 48 h (100 = growth as untreated, 0 = no growth, -100 = all killed)). Conditions: 10 µM.
Experimental: Growth inhibition of the MCF7 human tumor cell line is measured as a screen for anti-cancer activity. Cells are grown in 96 well plates and exposed to the test compound for 48 hours. Compounds are tested at a single concentration, which is 10^-5 M for most compounds. The reported endpoint is percent growth (GI% or GIPRCNT), where numbers from 0 - 100% represent growth inhibition, and numbers from -100% - 0 represent cell death. For example, a value of 40 represents 60% growth inhibition. A value of 0 means no net growth occurred over the course of the experiment. A value of -40 indicates 40% of cells at the beginning of the experiment died by the end of the experiment. A value of -100 means all cells are dead at the end of the experiment.
NCI-60 Human Tumor Cell Lines Screen was performed using the standard one-dose NCI protocol, which is described in more detail at https://dtp.cancer.gov/discovery_development/nci-60/default.htm.
Compounds with GIPRCNT values below 10 were considered active. Activity score was based on GIPRCNT using the following formula: […]
Score is 0 for GIPRCNT values of 100 or above, 50 for GIPRCNT values of 0, and 100 for GIPRCNT values of -100.

SMILES	growth
COc1cc2c(c(OC)c1OC)-c1ccc(O)c(=O)cc1[C@@H](NC(C)=O)CC2	7.81% (active)
CC1CCC2(OC1)OC1C(O)C3C4CCC5CC(OC6OC(CO)C(OC7OC(CO)C(O)C(OC8OCC(O)C(O)C8O)C7OC7OC(CO)C(O)C(OC8OC(CO)C(O)C(O)C8O)C7O)C(O)C6O)C(O)CC5(C)C4CCC3(C)C1C2C (stereo not given)	-34% (active)

Same assay, conditions: 10 µM unless noted

SMILES	growth
COc1cc2c3cc1Oc1c(OC)c(OC)cc4c1C(Cc1ccc(cc1)Oc1cc(ccc1O)CC3N(C)CC2)N(C)CC4 (stereo not given)	33.8% [100 µM] (inactive) and -96.4% [100 µM] (active)
O=[N+]([O-])/C=C/c1ccc(Cl)cc1[N+](=O)[O-]	-69.2% (active)
C/C(=C\c1ccc(Cl)c(Cl)c1)[N+](=O)[O-]	-85.1% (active) and 80.6% (inactive)
C[C@]12CC[C@H]3[C@@H](CCC4=CC(=O)CC[C@@H]43)[C@@H]1CC[C@@H]2OC(=O)N(CCCl)N=O	58.4% (inactive)
O=C(O)c1cc(Cc2ccc(O)c(C(=O)O)c2)ccc1O (tested in a mixture with another compound)	46.4% (inactive)
O=C1C=Cc2ccccc2C1=O	66.1% (inactive)
[Cl][Hg][c]1ccc(Cl)s1	-37.1% (active)
NC(=O)c1cc([N+](=O)[O-])c(Cl)c([N+](=O)[O-])c1Cl	-44.4% (active)
COC(=O)C1C(O)C(C)C(O)C(C)/C=C\C=C(C)C(=O)Nc2c(C)c(OC(C)=O)c3c(c2O)C(=O)C(C)=C2OCOC(=C23)C(C)=CC(C)(O)C(O)C(C)C1O (stereo not given)	93.6% (inactive)
CN(C)CC1(N)C(=O)NC(=O)NC1=O	90.9% (inactive)
COc1cc(/C=C\[N+](=O)[O-])ccc1O	9.85% (active) and 23.9% (inactive)
Cn1c(O)c(N=O)c(=O)n(C)c1=O	104% (inactive) and 97.2% (inactive)
CS(=N)(=O)CCC(N)C(=O)O (stereo not given)	101% (inactive)
Oc1c(Cl)cc(Cl)c2ccccc12.[Cu+2]	74.3% (inactive)
COC1CC2C=C(C)/C=C/C=C/C(=O)NC(c3ccccc3)C/C=C/CCC(O)CC(=O)C2=C1O (stereo not given)	-68.8% (active)
O=[N+]([O-])c1cc[n+]([O-])c2ccccc12	-16.7% (active)
COc1cc2c(cc1OC)C13CCN4CC5=CCOC6CC(=O)N2C1C6C5CC43 (stereo not given)	94.8% (inactive) and 98.6% (inactive)
O=C1CCC(=O)N1SC(Cl)(Cl)Cl	97.2% (inactive)

SMILES	growth
C#CC1(O)CCC(C(C)(C)C)CC1 (stereo not given)	99% (inactive)
COC12C(COC(N)=O)C3=C(C(=O)C(C)=C(N)C3=O)N1CC1C2N1C (stereo not given)	27.5% (inactive)
O=[N+]([O-])/C=C\c1ccc2c(c1)OCO2	-10.9% (active)
COC12c3c(C)cc(O)c4c(=O)occ(c34)C(=O)C1C13COC(=O)c4c(O)cc(C)c(c41)C(=O)C2C3OC(C)=O (stereo not given)	89.5% (inactive)
O=[N+]([O-])c1ccc(N(CCO)CCO)c2c1no[n+]2[O-]	6.05% (active)
COc1cc([C@@H]2c3cc4c(c(O)c3C[C@H]3COC(=O)[C@@H]32)OCO4)cc(OC)c1OC	8.86% (active)
COS(=O)(=O)c1ccccc1	99.5% (inactive)
CC(=O)[O][Hg][c]1c(C)c(C)cc(C)c1C	-6.63% (active)
Oc1c(I)cc(I)cc1I	95.4% (inactive)
Oc1ccccc1-c1ccccc1	98.1% (inactive) and 94.1% (inactive)
CN(CCCl)c1ccc(/C=C/C2=[N+](C)c3ccccc3C2(C)C)cc1	14.9% (inactive)
COc1ccc(/C=C(\C)[N+](=O)[O-])cc1OC	-34.6% (active)
CC/C(=C/c1ccc(OC)cc1)[N+](=O)[O-]	-41.5% (active)
CC(C)c1cc([N+](=O)[O-])cc([N+](=O)[O-])c1O	93.3% (inactive)
O=c1[nH]c2ccccc2n1C1CCN(CCCC(c2ccc(F)cc2)c2ccc(F)cc2)CC1	65% (inactive) and 6.06% (active)
CCOC(=O)c1[nH]cnc1/N=N/N(C)N	69.3% [100 µM] (inactive) and -85.5% [100 µM] (active)
C=NCC#N	109% (inactive) and 92.1% (inactive)
CC(Cc1ccc2c(c1)OCO2)NN (stereo not given)	91.2% (inactive)

Same assay, conditions: 100 µM

SMILES	growth
COc1cc2c(c(OC)c1OC)-c1ccc(O)c(=O)cc1[C@@H](NC(C)=O)CC2	-47.9% (active)
CC1CCC2(OC1)OC1C(O)C3C4CCC5CC(OC6OC(CO)C(OC7OC(CO)C(O)C(OC8OCC(O)C(O)C8O)C7OC7OC(CO)C(O)C(OC8OC(CO)C(O)C(O)C8O)C7O)C(O)C6O)C(O)CC5(C)C4CCC3(C)C1C2C (stereo not given)	-84.7% (active) and -85.4% (active)
